This is an account of results in PubChem BioAssay (NCI).

About 83,000 compounds went through this panel and 20% of them were active in at least one assay; those are over-represented in the sample as a whole.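 Cells were grown in 96-well plates and exposed to the test compound at a single concentration for 48 hours; results are reported as percent growth, with values below 10 considered active.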 Values without a mark were called inactive. Calls of active or inactive are those of the source.

Some test systems named below: SR leukemia; RPMI-8226 leukemia; OVCAR-8 ovarian; OVCAR-5 ovarian; OVCAR-4 ovarian; SK-OV-3 ovarian; OVCAR-3 ovarian; HS 578T breast; NCI/ADR-RES ovarian; MDA-MB-435 melanoma; SW-620 colon; MCF7 breast; HCT-116 colon; HCC-2998 colon; KM12 colon; T-47D breast; BT-549 breast; IGROV1 ovarian.
Common to all, as to assay: NCI-60 one-dose screen, 48 h (100 = growth as untreated, 0 = no growth, -100 = all killed)
Holding throughout (conditions): 10 µM unless noted

Regarding `COc1cccc(N2CCN(c3ncnc4c3[nH]c3ccc(F)cc34)C[C@H]2C)c1`, the growth in the test on SR leukemia is 46.4%; in the test on RPMI-8226 leukemia, 19.2%; with OVCAR-8 ovarian, 22%; in the test with OVCAR-5 ovarian, 91.4%; in the test with OVCAR-4 ovarian it was 28%; in the test with SK-OV-3 ovarian, 68%. Further, the growth in the test with OVCAR-3 ovarian is 69.4%; with HS 578T breast it was 72.9%; in the test on NCI/ADR-RES ovarian it was 17%; with MDA-MB-435 melanoma it was 19.4%; in the test on SW-620 colon, 95.9%; with MCF7 breast it was 37.2%. Besides, the growth is 41.9% with HCT-116 colon, 96.8% with HCC-2998 colon and 54.5% in the test on KM12 colon.

As for `CN1CCN(Cc2ccc(NC(=O)c3cncc(C#Cc4cnn5cccnc45)c3)cc2C(F)(F)F)CC1`, the growth in the test with SR leukemia is -16.3% (active); in the test on RPMI-8226 leukemia it was 6.03% (active); in the test with OVCAR-8 ovarian, 13.5%; in the test with OVCAR-5 ovarian it was 26%; in the test on OVCAR-4 ovarian, 27.9%; in the test with SK-OV-3 ovarian, 28.3%. The growth in the test with HS 578T breast was 27.2%; in the test on NCI/ADR-RES ovarian it was 26.5%; with T-47D breast, 54.2%; in the test with BT-549 breast it was 47.1%; with MDA-MB-435 melanoma, 3.16% (active); in the test on SW-620 colon it was 0.2% (active). For the same compound, the growth in the test with MCF7 breast was -2.5% (active); with HCT-116 colon it was 4.34% (active); with HCC-2998 colon, 12.7%; in the test on KM12 colon, 2.87% (active).

Take `COc1c(N2CC3CCCNC3C2)c(F)cc2c(=O)c(C(=O)N/N=C/c3ccc4c(c3)OCO4)cn(C3CC3)c12` (stereo not drawn): the growth is -24.3% (active) with SR leukemia; 60.9% with RPMI-8226 leukemia; 54% in the test with OVCAR-8 ovarian; 87.3% with OVCAR-5 ovarian; 90.5% in the test on OVCAR-4 ovarian; 99.7% in the test with SK-OV-3 ovarian. The growth was 29.4% with OVCAR-3 ovarian; 103% in the test on HS 578T breast; 63.6% with NCI/ADR-RES ovarian; 76.7% in the test on T-47D breast; 94.9% with BT-549 breast; 102% with MDA-MB-435 melanoma. For the same compound, the growth is 47.1% with SW-620 colon; 14.6% in the test with MCF7 breast; 32.7% in the test on HCT-116 colon; 54.8% in the test on HCC-2998 colon; 88% in the test with KM12 colon.

With `CC1=CC(=O)C2=C(C)CC(OC(=O)CCc3ccccc3)[C@@H]3[C@H](OC(=O)[C@@H]3C)[C@@H]12` (stereo partly drawn), the growth is 86.8% in the test with SR leukemia; 74.7% with RPMI-8226 leukemia; 96.8% in the test with OVCAR-8 ovarian; 95.9% in the test on OVCAR-5 ovarian; 91.6% with OVCAR-4 ovarian; 91.6% in the test with SK-OV-3 ovarian. The growth in the test with OVCAR-3 ovarian is 98.6%; in the test on HS 578T breast, 104%; in the test on NCI/ADR-RES ovarian it was 98.2%; in the test with T-47D breast, 96.5%; in the test on BT-549 breast it was 98.9%; in the test with MDA-MB-435 melanoma, 93.3%. The growth in the test with SW-620 colon is 96.7%; with MCF7 breast, 83.9%; in the test with HCT-116 colon, 69.2%; with HCC-2998 colon, 102%; in the test with KM12 colon it was 91.2%.

Turning to `COc1ccc(C2CC(c3ccc(Nc4nc(NCCO)nc(N5CCOCC5)n4)cc3)=Nc3c(N)nc(N)nc3N2)cc1` (stereo not drawn), the growth was 105% in the test on SR leukemia; 108% with RPMI-8226 leukemia; 99.8% with OVCAR-8 ovarian; 109% in the test on OVCAR-5 ovarian; 104% in the test on OVCAR-4 ovarian; 109% in the test on SK-OV-3 ovarian. Besides, the growth with OVCAR-3 ovarian is 101%; in the test on HS 578T breast, 91.6%; with NCI/ADR-RES ovarian, 107%; with T-47D breast, 90.5%; in the test on BT-549 breast, 99.2%; with MDA-MB-435 melanoma it was 108%. Moreover, the growth with SW-620 colon was 101%; in the test with MCF7 breast, 86.2%; in the test with HCT-116 colon, 100%; in the test with HCC-2998 colon it was 105%; in the test with KM12 colon, 89%.

For `CCOc1cccc(-c2nc3sccn3c2-c2ccnc(S(C)(=O)=O)n2)c1`, the growth with SR leukemia is 68.2%; with RPMI-8226 leukemia, 97.1%; in the test on OVCAR-8 ovarian, 102%; in the test on OVCAR-5 ovarian, 106%; with OVCAR-4 ovarian, 87%; in the test on SK-OV-3 ovarian, 112%. In addition, the growth was 94.2% with IGROV1 ovarian; 102% with HS 578T breast; 103% in the test on NCI/ADR-RES ovarian; 122% with BT-549 breast; 95% in the test with MDA-MB-435 melanoma; 103% in the test with SW-620 colon. Besides, the growth in the test on MCF7 breast was 36%; in the test with HCT-116 colon it was 92.6%; in the test with HCC-2998 colon it was 80.8%; in the test on KM12 colon, 87.6%.

Turning to `Cc1ccc(NC(=O)c2ccc(CN3CCOCC3)c(C(F)(F)F)c2)cc1Oc1ccc(-c2[nH]nc3ncnc(N)c23)cc1`, the growth in the test on SR leukemia is 55.5%; in the test with RPMI-8226 leukemia, 44.6%; in the test with OVCAR-8 ovarian, 70.9%; in the test with OVCAR-5 ovarian it was 72%; with OVCAR-4 ovarian, 72.7%; in the test on SK-OV-3 ovarian, 71.6%. In addition, the growth was 93.2% in the test with OVCAR-3 ovarian; 62.8% in the test on HS 578T breast; 87.9% in the test with NCI/ADR-RES ovarian; 11% in the test on T-47D breast; 66.8% with BT-549 breast; 47.7% with MDA-MB-435 melanoma. Further, the growth in the test on SW-620 colon was 110%; in the test with MCF7 breast, 55.8%; in the test on HCT-116 colon, 55.4%; with HCC-2998 colon, 75.2%; in the test on KM12 colon, 25.4%.

With `Nc1ccccc1NC(=O)c1ccc(NC(=O)C/C=C/c2cccnc2)cn1`, the growth in the test with SR leukemia was 28.2%; in the test on RPMI-8226 leukemia it was -12% (active); in the test with OVCAR-8 ovarian, 21.5%; in the test with OVCAR-5 ovarian, 26%; with OVCAR-4 ovarian it was 32.9%; in the test on SK-OV-3 ovarian, 29.4%. The growth with OVCAR-3 ovarian was 22.7%; in the test with HS 578T breast, 24.6%; in the test on NCI/ADR-RES ovarian, 19%; in the test on T-47D breast, 8.26% (active); in the test with BT-549 breast it was 3.27% (active); in the test on MDA-MB-435 melanoma, 19%. The growth was 14.5% in the test with SW-620 colon; 5.84% (active) in the test on MCF7 breast; 4.69% (active) in the test on HCT-116 colon; 9.51% (active) in the test on HCC-2998 colon; 26.2% in the test with KM12 colon.

`NC/C(=C/F)COc1ccc2nc(NCc3cccnc3)oc2c1`: the growth in the test on SR leukemia was 101%; with RPMI-8226 leukemia, 120%; with OVCAR-8 ovarian it was 102%; in the test on OVCAR-5 ovarian, 113%; in the test on OVCAR-4 ovarian, 86.6%; in the test on SK-OV-3 ovarian, 110%. Besides, the growth was 122% in the test on OVCAR-3 ovarian; 99.5% with HS 578T breast; 111% in the test with NCI/ADR-RES ovarian; 103% in the test on T-47D breast; 102% with MDA-MB-435 melanoma; 96.7% with SW-620 colon. Moreover, the growth is 89.3% with MCF7 breast, 96.4% in the test on HCT-116 colon, 117% in the test with HCC-2998 colon and 103% in the test on KM12 colon.
